Screens as filed in PubChem.
Pf growth 48h = P. falciparum growth inhibition at 48 hours (one generation); P. falciparum luciferase growth in erythrocytes, 48 h; Potency, µM (doses to about 28.7 µM), without a hit: at the top dose activity change, negative = inhibition, usual class: inhibitors; 310,000 tested, 5.9% active; AID 504832; further: potency means the concentration at half of the fitted maximal effect; on the % scale 0 is the no-effect control and ±100 the full control effect
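Cell-based growth assay: transgenic P. falciparum expressing firefly luciferase, cultured in red cells within RPMI 1640 containing 0.5% w/v Albumax, 24 mM bicarbonate and gentamycin. A drop in luciferase activity indicates inhibition.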
Pf growth 96h = P. falciparum growth inhibition at 96 hour, primary screen for plastid delayed-death inhibitors. P. falciparum luciferase reporter growth, 96 h. Potency, µM (top dose mostly 28.7 µM), for inactives: top-dose activity change, negative = inhibition, most hits filed as inhibitors. 320,000 tested, 6.9% active; further: potency means the concentration at half of the fitted maximal effect; on the % scale 0 is the no-effect control and ±100 the full control effect
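96 h incubation, 37 C, 5% CO2, of luciferase-reporter P. falciparum-infected RBCs (2% hematocrit, 0.05% parasitemia final) with test compounds; endpoint luminescence.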
NS1 inh = influenza NS1 inhibition. 270,000 tested, 0.4% active. Potency, µM (top dose mostly 46.1 µM), for inactives: at the highest dose activity, positive = more growth; calls by dose curve; further: potency means the concentration at half of the fitted maximal effect; actives are rising curves; nearly all actives have a fitted effect of over 50% in size
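OD600 was taken as the measure of yeast growth restored by compound in an NS1-expressing S. cerevisiae strain. Cells had been washed out of glucose medium and diluted 1:100 into galactose -URA medium, pH 6.0.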
Shiga inhibitor = Shiga toxin inhibition. Vero cells, Shiga toxin protein synthesis inhibition reporter. inhibition, % at 38.7 µM. 290,000 tested, 9.2% active. AID 2315; in the data active means inhibition mostly above about 28%, no sharp cut-off; inactive means mostly below about 43%; further: 0% is about no effect
Cycloheximide cs = affects cycloheximide protein synthesis inhibition readout, counter-screen; cell reporter, cycloheximide protein synthesis inhibition counterscreen; max response, %; 300,000 tested, 12% active; in the data active means max response mostly above about 13%, no sharp cut-off; inactive means mostly below about 14%; further: read at 38.3 µM for the half of the compounds with a filed dose; 0% is about no effect
* marks the source's active call; other numbers are inactive results; ? = inconclusive; · = not tested or not shown; ! = a repeat was not active; [ ] = dose if it differs, or a comment. Compounds with a hit are over-represented: about 21% of the library has one in this group of screens. Unless noted, the call rests on the fitted dose curve; in most records, active means well fitted inhibition curve with a large enough effect; inconclusive means small, poorly fitted or top-dose-only effect, or another doubt; inactive means no such curve, though single readings can be large or run the other way.

SMILES	Pf growth 48h	Pf growth 96h	NS1 inh	Shiga inhibitor	Cycloheximide cs
Cc1nn(C(C)C(=O)O)c(=O)c2ccccc12 (configuration not stated)	29%	9.3µM*	-2%	-7	6
COC(=O)C1=C(c2ccccc2OCc2ccccc2)C[C@@H]2CC[C@H]1N2C(=O)NCCCOC(C)C	?	5.2µM*	·	·	·
Cc1ccnc(NC(=O)c2cccc(S(=O)(=O)N3CCCc4ccccc43)c2)c1	1.9µM*	1.9µM*	·	·	·
CC(C)Cn1c(C(C)C)nc([N+](=O)[O-])c1S(=O)(=O)c1ccc(F)cc1	10µM*	?	-18%	-8	-5
C#CCn1cc(/C=N/Nc2nc3ccccc3[nH]2)c2ccccc21	?	7%	?	81*	54*
CCOc1ccc(NC(=O)Nc2cccc(C)n2)cc1	77%	?	-7%	72*	28*
CC(C)NC(=O)/C(C#N)=C\c1ccc(N(C)C)o1	?	44%	-9%	-6	3
O=C(Nc1cc(-c2ccccc2)[nH]n1)c1ccccc1F	191%	0%	-50%	105*	42*
O=C(NNC(=O)C1CC(=O)N(Cc2ccccc2)C1)c1ccc(F)cc1 (configuration not stated)	-20%	10%	·	·	·
COc1ccc(C(=O)N/N=C(\C)Cn2cnc([N+](=O)[O-])n2)cc1	0%	-27%	-5%	26	12
CCOC(=O)c1sc(NC(=O)c2cccs2)nc1C	280%	484%	-5%	70*	17*
Cc1oc2ccccc2c1CC(=O)NCCCN(C)C	2.1µM*	5%	-5%	-7	-2
CCC(=O)c1c[nH]c(C(=O)NCc2ccccc2OC)c1	-1%	6%	2%	-11	-4
CC1CCCC(NC(=O)COC(=O)c2ccc3ccccc3n2)C1C (configuration not stated)	·	15%	1%	-9	-2
O=C1NN(c2ccccc2)C(=O)/C1=C\c1coc2ccc(O)cc2c1=O	-2%	38%	10%	20	11
COCCCNC(=O)CCc1c(C)c2cc3c(C)coc3cc2oc1=O	?	?	-2%	-1	-1
CCOc1ccc(-c2cc(C(=O)NCCCN3CCOCC3)c3ccccc3n2)cc1	-5%	?	-8%	40	23*
O=C(CSc1nncs1)Nc1ccc(S(=O)(=O)N2CCCC2)cc1	0%	0%	·	-4	-3
O=C1C=C(N2CCCCCC2)C(=O)N1c1ccc(Cl)cc1	110%	181%	-1%	176*	62*
Cc1ccc(-n2nc3c(=O)n(CCCC(=O)NCCc4ccccc4C)nc(C)c3c2C)cc1	?	?	14%	12	-1
CCOC(=O)c1c(CSc2ccsc2)n(C)c2cc(Br)c(O)c(CN(C)C)c12	?	?	17%	0	-3
CCO/C=C/C(O)(CNC(=O)c1ccc(C(C)(C)C)cc1)C(F)(F)F (configuration not stated)	-25%	?	-37%	18	14
COc1ccc(/C=N/N=C2/NC(=O)CC(C(=O)O)S2)cc1 (configuration not stated)	2%	44%	21%	-4	1
Cc1cccc([C@@H]2[C@@H]3C(=O)N(Cc4ccccc4)C(=O)[C@@H]3[C@]3(CC(C)C)C(=O)N(c4cccc(F)c4)C(=O)N23)c1	9.3µM*	?	·	·	·
COc1ccc(NC(=O)/C=C/c2cccc(C(F)(F)F)c2)cn1	?	?	-13%	-2	7
SMILES	Pf growth 48h	Pf growth 96h	NS1 inh	Shiga inhibitor	Cycloheximide cs
Cc1ccc(C(=O)C[n+]2cccc3cc(C)ccc32)cc1	?	101%	·	-15	-2
Nc1nc2ccc(Oc3ccccc3)cc2s1	166%	·	-100%	70*	30*
Cc1ccc(C(=O)N/N=C(/CC(=O)c2cccs2)C(F)(F)F)cc1	16%	-19%	5%	-3	23*
CC(=O)Nc1ccc(-c2csc(Nc3cccc(C)n3)n2)cc1	155%	7%	3%	73*	50*
Cc1ccccc1NC(=O)Cc1c(O)c2ccccc2[nH]c1=O	11%	32%	9%	-4	-3
Cc1occc1C(=O)N/N=C/C1=C(N2CCOCC2)C(=C\c2ccc(Cl)cc2)/CC1	19%	60%	14%	13	24*
Cc1ccc(NC(=O)/C(=C\c2ccc([N+](=O)[O-])cc2)NC(=O)c2ccccc2)cc1	?	5.2µM*	-4%	10	-4
CN(C)CCCn1c(NCc2ccc3c(c2)OCO3)nc2ccccc21	·	-79%	-3%	-9	-4
Cc1ccc(C(=O)Nc2cccnc2)cc1S(=O)(=O)N1CCCC1	?	?	5%	31	20*
O=C(NCCc1ccccc1)c1cccc(S(=O)(=O)N2CCCCC2)c1	-8%	-13%	-7%	40*	28*
O=C1c2ccccc2C2(c3ccc(Cl)cc3)NCCN12 (configuration not stated)	-14%	13µM*	-1%	-16	-4
COCCCNC(=S)NC(=O)c1ccc(C)cc1	197%	3%	12%	123*	78*
COc1ccc(C(=O)Nc2cc(OC)ccc2OC)cc1	67%	6%	-24%	24	15
COc1cc(/C=C/c2nc(-c3ccccc3O)n[nH]2)cc(OC)c1OC	?	?	-6%	4	19
COc1ccc(-c2nc(C3CCCCC3)no2)cc1OC	93%	-20%	-53%	163*	53*
Cc1csc(NC(=O)CCN2C(=O)c3ccccc3S2(=O)=O)n1	11%	10%	-10%	55*	16
O=C(Nc1ccc(Cl)c(Cl)c1)C1=Cc2ccccc2OC1	·	?	-11%	66*	43*
COc1ccc(C2C(C(=O)Nc3cc(OC)c(OC)c(OC)c3)c3ccccc3C(=O)N2C)cc1OC (configuration not stated)	12µM*	51%	·	-12	-1
N#Cc1cnn(-c2ccccc2)c1N	-29%	20%	1%	-8	-6
CC(=O)c1ccc(NC(=O)c2ccc3snnc3c2)cc1	19%	25%	-4%	65*	50*
Cc1cccc(OCc2nnc(SCC(=O)O)n2Cc2ccccc2)c1	0%	-16%[5.75 µM]	2%	-6	-2
COc1ccc(CN2CCC(C(=O)c3ccc(Cl)cc3)CC2)cc1	?	?	-13%	·	-3
Cc1ccc(Cl)cc1NC(=O)CON=C(N)c1ccccc1	4%	4%	·	·	·
C(=N\Nc1nc2ccccc2[nH]1)/c1cccc2nccnc12	?	?	-3%	29	31*
O=C(Nc1cccc2ccccc12)c1nn(C23CC4CC(CC(C4)C2)C3)cc1[N+](=O)[O-]	?	0.93µM*	25%	-5	-5
SMILES	Pf growth 48h	Pf growth 96h	NS1 inh	Shiga inhibitor	Cycloheximide cs
CCCC(=O)Nc1nc(CC(=O)OCC)cs1	40%	26%	·	-1	21
CN(C)/C=C(\C#N)C(=O)N/N=C/c1ccc(Cl)cc1	86%	54%	·	14	10
Cc1cc(C)n(CCOc2ccc(Br)cc2)n1	-13%	?	-16%	-5	-1
O=c1ccc2c(OCCCCOc3ccccc3)c3ccoc3cc2o1	·	·	·	1	19
Cc1cc(-c2nnc(CCC(=O)N3CCN(Cc4cccc(F)c4)CC3)o2)c(C)o1	?	-28%	-2%	42*	19*
Cc1ccc(OCCC(=O)NNC(=O)c2cc(C)oc2C)cc1	-11%	26%	·	·	·
O=C(Cc1ccccc1)c1ccc(Cl)cc1	10%	-9%	3%	60*	32*
CN(C)C(=O)c1ccc(-n2cccn2)nc1	10µM*	2%	·	30	9
